# Results taken from PubChem BioAssay (NCI).
# The panel holds about 83,000 compounds, 20% with a hit somewhere; the sample as a whole holds those more often.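 Results are percent growth after 48 hours of single-concentration exposure. 100 means growth as in untreated cells, lower positive values show inhibition; negative values down to -100 show cell death.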 Values without a mark were called inactive. The source made the active and inactive calls. Rule for the calls: active = growth percent below 10; inactive = the rest.
# Key:
# Assay in all cases: NCI-60 one-dose screen, 48 h (100 = growth as untreated, 0 = no growth, -100 = all killed)
# Settings in all cases: 10 µM
# [1] = tested on: SK-MEL-2 melanoma
# [2] = tested on: EKVX NSCLC
# [3] = tested on: SN12C renal
# [4] = tested on: UO-31 renal
# [5] = tested on: TK-10 renal
# [6] = tested on: ACHN renal
# [7] = tested on: CAKI-1 renal
# [8] = tested on: CCRF-CEM leukemia
# [9] = tested on: MOLT-4 leukemia
# [10] = tested on: A498 renal
Structure (SMILES),growth [1],growth [2],growth [3],growth [4],growth [5],growth [6],growth [7],growth [8],growth [9],growth [10]
COc1ccc(N(C)c2cc(C#N)nc3ccccc23)cc1N,4.88% (active),20.5%,5.85% (active),20.6%,76.7%,23.5%,26.1%,5.77% (active),15.4%,–
O=C(Nc1nc2ccccc2s1)c1ccc(Br)cc1,96.1%,63.5%,89.9%,76.1%,104%,94.8%,91.1%,85.6%,74.3%,–
CN1CCN(Cc2ccc(NC(=O)c3cncc(C#Cc4cnc5ccc(N[C@@H]6CCOC6)nn45)c3)cc2C(F)(F)F)CC1,-94.3% (active),-99.6% (active),-98.6% (active),-98.6% (active),-82.2% (active),-100% (active),-98.1% (active),-4.84% (active),-19% (active),–
Cc1ccc(C(=O)NCCCNc2nc(Nc3ccc(N4CCN(C)CC4)cc3)nc3ccsc23)cc1,81.8%,71.2%,72.6%,56.7%,87.2%,30.5%,54%,4.37% (active),–,–
CN1CCN(c2ccc(Nc3nc(NCCCNC(=O)C4CCCCC4)c4sccc4n3)cc2)CC1,102%,67.3%,70.6%,62.4%,99.4%,36.2%,57.2%,18%,–,–
CCCCCCCCCCCCCCCCCCCC(=O)NCCc1c[nH]c2ccc(OC(=O)CCCC(=O)OCCOOCCOOCCOOCCOOCCOOCCOOCCOOCCOOCCOOCCOOCCOOCCOC)cc12,78.1%,83.1%,17.4%,45.4%,120%,59.9%,73.7%,–,-4.66% (active),116%
COc1ccc(CN2[C@H](C(=O)NCCCCCCC(=O)NO)Cc3c([nH]c4ccccc34)[C@H]2C2CC2)cc1,-16.7% (active),16.8%,7.85% (active),7.67% (active),-19.7% (active),0.712% (active),4% (active),19.7%,12.2%,–
O=C(CNc1nc(-c2ccccc2)cs1)Nc1ccc([N+](=O)[O-])cc1,31.1%,9.52% (active),16.9%,-74.3% (active),-58% (active),-15.8% (active),7.15% (active),14.3%,15.7%,–
O=C(CSc1nnc(-c2c[nH]c3ccccc23)n1-c1ccccc1)Nc1ccc(C(=O)/C=C/c2ccc(Br)cc2)cc1,101%,67.4%,89.5%,52.9%,97.7%,78%,76%,90.9%,57.1%,–
CCN1CCN(c2ccc(NC(=O)Nc3ccc(-c4cc(C(=O)NC(C)C)c5ncccc5n4)cc3)cc2C(F)(F)F)CC1,-71% (active),-91.5% (active),-94.3% (active),-94.5% (active),-92.7% (active),-93.1% (active),-95.2% (active),-44.5% (active),–,–
CCCCCCCCCCCCCCCCCCCC(=O)NCCc1c[nH]c2ccc(O)cc12,107%,101%,84.9%,71.9%,118%,98.8%,105%,–,71.2%,–
O=C(CN1CCN(c2ncnc3c2cnn3-c2ccccc2)CC1)Nc1nncs1,28%,-44.8% (active),-54.7% (active),-97.2% (active),-56.5% (active),-87.5% (active),-95.7% (active),–,3.73% (active),–
O=C1CCC(N2Cc3cc(NC(=O)COc4ccccc4)ccc3C2=O)C(=O)N1 (stereo not given),98.3%,78.6%,73.6%,28.5%,66%,91.9%,–,22.7%,11.5%,75.1%
COc1ccc([C@H]2C(C(=O)c3ccc(Cl)cc3)C3(N[C@@H]2c2ccccc2)C(=O)Nc2ccc(Br)cc23)cc1 (stereo not given in full),-64.5% (active),6.66% (active),-81.3% (active),0.589% (active),9.79% (active),0.391% (active),–,13.9%,12.1%,-7.09% (active)
O=c1oc2ccc(-c3ccc(F)cc3F)cc2c(=O)n1-c1ccc(F)cc1,-61.5% (active),4.34% (active),-13.3% (active),-3.9% (active),20.5%,-12.7% (active),–,1.33% (active),-32.1% (active),-17.2% (active)
COc1ccc(NC(=O)Nc2ccc(OCC(=O)N=Nc3c(O)[nH]c4ccc([N+](=O)[O-])cc34)cc2)cc1,89.4%,83.7%,72.5%,94.3%,113%,102%,–,93.7%,100%,101%
Cc1noc2c(Cc3ccccc3)nn(CC(=O)N/N=C/c3ccc(F)cc3)c(=O)c12,73.7%,70.8%,25.6%,5.87% (active),59.2%,9.34% (active),–,100%,106%,-20% (active)
CN1CCN(c2ccc(C(=O)/C=C/c3ccc(OC(F)F)cc3)cc2)CC1,111%,80.1%,26.4%,31.4%,63.8%,65.5%,–,21.9%,0.533% (active),51.6%
Cn1cc(/C=N/Nc2ccnc3cc(Cl)ccc23)c2ccccc21,-72.3% (active),-85.1% (active),-59.4% (active),-90.1% (active),-72.1% (active),-92.7% (active),–,-35.6% (active),-32.1% (active),-80.2% (active)
O=c1c2ccccc2nc(COc2ccccc2)n1/N=C/c1ccc(N2CCOCC2)cc1,70.4%,69.7%,68%,69.3%,81.6%,60.6%,–,97.7%,117%,78.2%
O=C(Nc1ccc(OCc2ccccc2)cc1)Nc1ccc(Cl)c(C(F)(F)F)c1,-40.2% (active),5.04% (active),2.86% (active),-1.46% (active),21%,–,3.68% (active),-23.4% (active),–,-15.1% (active)
COc1cc2c3c(n(CCCNC(C)C)c(=O)c2cc1OC)-c1nc2c(cc1C3=O)OCO2,128%,87.6%,-88.9% (active),-97% (active),97.2%,4.04% (active),–,5.05% (active),-1.94% (active),81.9%
CC(C)C(=O)Nc1ccc(C(=O)NC(=S)Nc2ccc(C(=O)O)cc2)cc1,105%,96.6%,96.3%,88.4%,101%,–,99.3%,107%,–,122%
CC(C)(C)Nc1nc2cc(Cl)c(Cl)cc2nc1S(C)(=O)=O,37.2%,58.1%,20.1%,90%,99.8%,56.3%,–,-17.9% (active),-3.12% (active),142%
O=C1Nc2ccc(Cl)cc2/C1=C/c1cccc(OCc2ccccn2)c1,-50.6% (active),10.7%,-50.6% (active),8.26% (active),10.5%,-40.3% (active),–,-23.1% (active),4.5% (active),95%
CC(=O)NNc1ccc2nnc(-c3ccc(Br)cc3)n2n1,104%,81.7%,105%,82.1%,103%,101%,–,40.1%,92.3%,83.4%
COc1ccc(C(C)=C(c2ccc(OCCCN(C)C)cc2)c2ccc(OCCCN(C)C)cc2)cc1,-92.8% (active),-85.1% (active),-94.2% (active),-99.4% (active),-97.7% (active),-100% (active),–,-81.2% (active),–,-85.2% (active)
